# What was measured:
# Assay in all cases: DAPPL (digital affinity profiling via proximity ligation, sequencing); 10 mM Tris-HCl pH 7.5, 50 mM NaCl, 1 mM DTT, 4% glycerol, room temperature, 30 min; GST-TFs on glutathione beads, 16-mer random dsDNA library, 0.1% formaldehyde crosslink after washing; high values mean tight binding
# HSF1 = HSF1 (Homo sapiens, UniProt Q00613 1-529); details: protein: recombinant; tags: N-terminal GST; chain copies: 3; dsDNA, one strand shown
# Summary of the method: (§1)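 Binding signal is each hexamer's read frequency for a factor divided by its frequency in the tag-only sample. The factors were GST-fused human transcription factors from yeast, captured on glutathione beads, DNA-barcoded and pooled with that sample. Pools were incubated with 200 nmole of a random double-stranded 16-mer DNA library in Tris/NaCl/DTT/glycerol buffer at room temperature for 30 min, then washed, crosslinked with 0.1% formaldehyde, proximity-ligated with BsaI/T4 ligase (1 h, 37 °C), PCR-amplified and sequenced on an Illumina NextSeq500.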
# ELK1 = molecular target: T1, ELK1 (Homo sapiens, UniProt P19419 1-428); details: protein: recombinant; tags: N-terminal GST; dsDNA, one strand shown
# T1 sequence: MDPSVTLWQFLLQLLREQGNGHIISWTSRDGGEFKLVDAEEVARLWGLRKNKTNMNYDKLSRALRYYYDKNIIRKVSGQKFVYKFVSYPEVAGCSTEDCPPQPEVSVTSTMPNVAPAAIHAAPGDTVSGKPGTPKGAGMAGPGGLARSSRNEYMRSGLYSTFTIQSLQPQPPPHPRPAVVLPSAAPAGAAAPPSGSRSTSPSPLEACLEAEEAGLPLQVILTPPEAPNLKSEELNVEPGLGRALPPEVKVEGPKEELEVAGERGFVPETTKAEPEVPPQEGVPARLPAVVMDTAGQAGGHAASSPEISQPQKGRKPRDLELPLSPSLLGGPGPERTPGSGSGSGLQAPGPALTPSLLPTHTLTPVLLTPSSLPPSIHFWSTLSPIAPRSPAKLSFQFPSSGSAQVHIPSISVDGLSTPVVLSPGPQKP
# Summary of the method: as §1
# GABPA = molecular target: T2, GABPA (Homo sapiens, UniProt Q06546 1-454); details: protein: recombinant; tags: N-terminal GST; dsDNA, one strand shown
# T2 sequence: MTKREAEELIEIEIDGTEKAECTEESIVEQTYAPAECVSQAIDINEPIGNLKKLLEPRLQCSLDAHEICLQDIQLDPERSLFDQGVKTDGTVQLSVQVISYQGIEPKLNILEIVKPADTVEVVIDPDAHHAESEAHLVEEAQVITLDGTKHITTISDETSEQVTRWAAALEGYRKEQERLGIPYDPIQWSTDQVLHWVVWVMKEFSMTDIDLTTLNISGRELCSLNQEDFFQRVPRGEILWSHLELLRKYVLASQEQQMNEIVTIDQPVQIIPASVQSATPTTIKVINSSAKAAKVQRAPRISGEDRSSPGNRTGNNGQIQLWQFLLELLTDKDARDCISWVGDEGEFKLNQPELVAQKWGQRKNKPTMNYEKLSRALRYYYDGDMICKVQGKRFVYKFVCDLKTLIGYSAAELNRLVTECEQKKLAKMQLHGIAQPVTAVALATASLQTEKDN
# Summary of the method: as §1
# ELF1 = ELF1 (Homo sapiens, UniProt P32519 1-619); details: protein: recombinant; tags: N-terminal GST; dsDNA, one strand shown
# Summary of the method: as §1
# SPIB = SPIB (Homo sapiens, UniProt Q01892 1-262); details: protein: recombinant; tags: N-terminal GST; dsDNA, one strand shown
# Summary of the method: as §1
# ELK3 = molecular target: T3, ELK3 (Homo sapiens, UniProt P41970 1-407); details: protein: recombinant; tags: N-terminal GST; dsDNA, one strand shown
# T3 sequence: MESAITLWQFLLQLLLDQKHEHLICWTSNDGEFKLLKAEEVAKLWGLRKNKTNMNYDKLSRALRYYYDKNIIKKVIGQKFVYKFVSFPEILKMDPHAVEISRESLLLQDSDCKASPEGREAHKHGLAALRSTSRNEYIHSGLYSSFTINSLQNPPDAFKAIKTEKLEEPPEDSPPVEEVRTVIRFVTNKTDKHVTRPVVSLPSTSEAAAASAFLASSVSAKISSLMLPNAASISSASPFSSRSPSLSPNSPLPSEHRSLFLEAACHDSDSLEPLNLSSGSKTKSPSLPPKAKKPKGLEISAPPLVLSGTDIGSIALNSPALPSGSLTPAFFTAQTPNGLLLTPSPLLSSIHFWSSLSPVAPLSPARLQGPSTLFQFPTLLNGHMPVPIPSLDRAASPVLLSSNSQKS
# Summary of the method: as §1
# FEV = molecular target: T4, FEV (Homo sapiens, UniProt Q99581 1-238); details: protein: recombinant; tags: N-terminal GST; dsDNA, one strand shown
# T4 sequence: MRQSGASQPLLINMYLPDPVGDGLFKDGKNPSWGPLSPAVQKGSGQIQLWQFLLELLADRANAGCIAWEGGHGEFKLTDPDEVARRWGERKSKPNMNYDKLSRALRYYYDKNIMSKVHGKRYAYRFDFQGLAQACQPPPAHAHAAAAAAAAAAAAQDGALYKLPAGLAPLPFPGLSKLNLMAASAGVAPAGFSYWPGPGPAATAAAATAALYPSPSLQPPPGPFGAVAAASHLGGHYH
# Summary of the method: as §1
# SPIC = molecular target: T5, SPIC (Homo sapiens, UniProt Q8N5J4 1-248); details: protein: recombinant; tags: N-terminal GST; dsDNA, one strand shown
# T5 sequence: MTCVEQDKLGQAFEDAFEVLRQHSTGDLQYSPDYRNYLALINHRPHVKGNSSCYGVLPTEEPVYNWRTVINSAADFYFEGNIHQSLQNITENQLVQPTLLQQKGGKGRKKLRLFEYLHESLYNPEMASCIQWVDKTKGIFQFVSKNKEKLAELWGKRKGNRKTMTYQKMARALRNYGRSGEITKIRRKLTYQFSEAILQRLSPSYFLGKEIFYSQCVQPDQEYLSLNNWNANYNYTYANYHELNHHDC
# Summary of the method: as §1
# ELK4 = molecular target: T6, ELK4 (Homo sapiens, UniProt P28324-2 1-405); details: protein: recombinant; tags: N-terminal GST; dsDNA, one strand shown
# T6 sequence: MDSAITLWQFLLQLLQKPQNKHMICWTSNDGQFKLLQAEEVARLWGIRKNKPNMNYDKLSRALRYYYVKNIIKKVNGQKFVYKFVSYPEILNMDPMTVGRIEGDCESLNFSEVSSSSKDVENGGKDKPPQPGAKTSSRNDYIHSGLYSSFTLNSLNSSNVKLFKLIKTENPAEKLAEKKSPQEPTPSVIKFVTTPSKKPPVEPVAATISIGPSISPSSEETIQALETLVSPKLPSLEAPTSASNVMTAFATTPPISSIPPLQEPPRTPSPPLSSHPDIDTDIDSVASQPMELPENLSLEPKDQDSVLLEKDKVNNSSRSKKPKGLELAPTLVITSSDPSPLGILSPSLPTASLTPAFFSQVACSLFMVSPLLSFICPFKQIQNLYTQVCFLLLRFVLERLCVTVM
# Summary of the method: as §1
# CRX = CRX (Homo sapiens, UniProt O43186 1-299); details: protein: recombinant; tags: N-terminal GST; dsDNA, one strand shown
# Summary of the method: as §1
# ERF = molecular target: T7, ERF (Homo sapiens, UniProt P50548 1-548); details: protein: recombinant; tags: N-terminal GST; dsDNA, one strand shown
# T7 sequence: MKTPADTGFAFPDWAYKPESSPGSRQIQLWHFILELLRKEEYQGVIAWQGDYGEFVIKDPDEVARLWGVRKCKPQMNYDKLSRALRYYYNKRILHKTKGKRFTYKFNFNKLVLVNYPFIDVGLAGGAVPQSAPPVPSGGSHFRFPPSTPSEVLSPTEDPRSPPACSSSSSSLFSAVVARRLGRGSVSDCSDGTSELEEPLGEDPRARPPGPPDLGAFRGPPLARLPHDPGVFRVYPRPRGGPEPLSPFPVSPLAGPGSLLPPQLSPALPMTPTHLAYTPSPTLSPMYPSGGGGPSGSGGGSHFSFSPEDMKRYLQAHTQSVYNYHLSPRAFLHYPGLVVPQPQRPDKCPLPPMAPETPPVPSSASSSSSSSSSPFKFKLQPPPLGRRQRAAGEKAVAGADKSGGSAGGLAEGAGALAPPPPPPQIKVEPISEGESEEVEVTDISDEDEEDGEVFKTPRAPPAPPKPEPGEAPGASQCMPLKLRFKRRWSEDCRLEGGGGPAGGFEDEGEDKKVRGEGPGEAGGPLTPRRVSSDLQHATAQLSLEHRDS
# Summary of the method: as §1
# ETV3L = molecular target: T8, ETV3L (Homo sapiens, UniProt Q6ZN32 1-361); details: protein: recombinant; tags: N-terminal GST; dsDNA, one strand shown
# T8 sequence: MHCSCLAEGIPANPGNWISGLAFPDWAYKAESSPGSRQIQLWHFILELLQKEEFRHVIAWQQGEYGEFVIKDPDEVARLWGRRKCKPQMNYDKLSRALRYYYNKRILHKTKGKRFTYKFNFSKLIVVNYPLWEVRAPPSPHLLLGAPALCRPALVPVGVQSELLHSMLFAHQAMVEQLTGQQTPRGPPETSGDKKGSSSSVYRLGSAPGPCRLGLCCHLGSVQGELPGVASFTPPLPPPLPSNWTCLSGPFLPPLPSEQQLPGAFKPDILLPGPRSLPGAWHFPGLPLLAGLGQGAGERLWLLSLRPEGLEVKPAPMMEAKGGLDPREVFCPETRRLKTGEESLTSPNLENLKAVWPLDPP
# Summary of the method: as §1
# ETS2 = molecular target: T9, ETS2 (Homo sapiens, UniProt P15036 1-469); details: protein: recombinant; tags: N-terminal GST; dsDNA, one strand shown
# T9 sequence: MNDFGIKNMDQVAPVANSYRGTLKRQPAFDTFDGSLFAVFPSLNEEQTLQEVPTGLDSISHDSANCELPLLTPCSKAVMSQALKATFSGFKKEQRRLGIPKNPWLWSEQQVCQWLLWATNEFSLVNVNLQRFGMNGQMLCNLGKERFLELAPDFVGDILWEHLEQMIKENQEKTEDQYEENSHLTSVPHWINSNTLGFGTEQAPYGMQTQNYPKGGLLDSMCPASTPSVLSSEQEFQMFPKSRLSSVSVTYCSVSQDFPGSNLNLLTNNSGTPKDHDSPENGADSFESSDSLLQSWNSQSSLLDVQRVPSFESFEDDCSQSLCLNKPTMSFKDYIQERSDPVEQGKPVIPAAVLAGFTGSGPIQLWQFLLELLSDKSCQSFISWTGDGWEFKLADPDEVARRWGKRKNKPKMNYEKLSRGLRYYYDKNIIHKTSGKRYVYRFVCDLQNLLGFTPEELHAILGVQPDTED
# Summary of the method: as §1
# SPDEF = molecular target: T10, SPDEF (Homo sapiens, UniProt O95238 1-335); details: protein: recombinant; tags: N-terminal GST; dsDNA, one strand shown
# T10 sequence: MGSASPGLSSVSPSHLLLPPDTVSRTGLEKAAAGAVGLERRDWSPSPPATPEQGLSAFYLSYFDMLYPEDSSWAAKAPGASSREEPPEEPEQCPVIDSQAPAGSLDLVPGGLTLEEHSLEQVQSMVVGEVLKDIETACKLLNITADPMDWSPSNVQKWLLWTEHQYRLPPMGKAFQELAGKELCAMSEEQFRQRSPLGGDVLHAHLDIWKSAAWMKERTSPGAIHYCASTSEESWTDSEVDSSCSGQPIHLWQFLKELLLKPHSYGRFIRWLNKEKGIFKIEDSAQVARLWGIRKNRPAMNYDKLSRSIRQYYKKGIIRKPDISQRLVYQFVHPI
# Summary of the method: as §1
# ETV7 = molecular target: T11, ETV7 (Homo sapiens, UniProt Q9Y603 1-341); details: protein: recombinant; tags: N-terminal GST; dsDNA, one strand shown
# T11 sequence: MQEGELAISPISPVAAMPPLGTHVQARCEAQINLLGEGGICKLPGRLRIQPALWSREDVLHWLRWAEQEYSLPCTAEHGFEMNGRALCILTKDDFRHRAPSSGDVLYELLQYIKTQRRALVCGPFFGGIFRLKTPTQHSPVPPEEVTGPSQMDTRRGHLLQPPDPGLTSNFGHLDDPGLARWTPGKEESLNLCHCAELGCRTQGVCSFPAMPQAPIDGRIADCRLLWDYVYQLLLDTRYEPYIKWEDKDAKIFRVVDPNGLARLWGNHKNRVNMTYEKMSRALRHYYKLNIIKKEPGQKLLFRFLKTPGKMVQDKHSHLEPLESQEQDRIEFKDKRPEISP
# Summary of the method: as §1
# ETV3 = molecular target: T12, ETV3 (Homo sapiens, UniProt P41162-2 1-143); details: protein: recombinant; tags: N-terminal GST; dsDNA, one strand shown
# T12 sequence: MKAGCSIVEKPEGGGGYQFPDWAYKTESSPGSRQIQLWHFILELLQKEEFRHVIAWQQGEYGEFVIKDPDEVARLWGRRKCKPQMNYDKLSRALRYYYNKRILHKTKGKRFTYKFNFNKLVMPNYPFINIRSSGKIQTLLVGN
# Summary of the method: as §1
# Chain of HSF1 (Q00613 whole entry, the tested form may be a part): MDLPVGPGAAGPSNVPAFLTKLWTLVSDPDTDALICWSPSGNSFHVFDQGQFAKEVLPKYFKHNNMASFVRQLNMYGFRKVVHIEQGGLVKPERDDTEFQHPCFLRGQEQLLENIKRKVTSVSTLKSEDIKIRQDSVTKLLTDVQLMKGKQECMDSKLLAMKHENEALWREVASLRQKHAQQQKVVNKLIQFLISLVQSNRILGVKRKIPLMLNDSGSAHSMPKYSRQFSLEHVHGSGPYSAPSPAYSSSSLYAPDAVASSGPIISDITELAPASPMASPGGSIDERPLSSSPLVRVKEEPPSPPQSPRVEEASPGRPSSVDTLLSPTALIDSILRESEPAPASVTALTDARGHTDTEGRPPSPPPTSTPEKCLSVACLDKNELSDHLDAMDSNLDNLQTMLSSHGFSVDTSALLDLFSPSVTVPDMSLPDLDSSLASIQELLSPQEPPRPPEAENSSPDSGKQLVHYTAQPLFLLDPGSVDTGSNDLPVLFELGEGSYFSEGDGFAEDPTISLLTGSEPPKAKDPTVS
# Chain of SPIB (Q01892 whole entry): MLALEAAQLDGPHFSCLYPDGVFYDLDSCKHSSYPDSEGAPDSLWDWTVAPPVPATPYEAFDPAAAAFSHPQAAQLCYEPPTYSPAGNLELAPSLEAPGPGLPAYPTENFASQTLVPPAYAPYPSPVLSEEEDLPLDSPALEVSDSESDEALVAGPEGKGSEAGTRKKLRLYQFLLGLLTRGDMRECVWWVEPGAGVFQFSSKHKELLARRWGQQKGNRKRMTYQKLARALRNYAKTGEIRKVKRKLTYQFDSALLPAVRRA
# Chain of ELF1 (P32519 whole entry): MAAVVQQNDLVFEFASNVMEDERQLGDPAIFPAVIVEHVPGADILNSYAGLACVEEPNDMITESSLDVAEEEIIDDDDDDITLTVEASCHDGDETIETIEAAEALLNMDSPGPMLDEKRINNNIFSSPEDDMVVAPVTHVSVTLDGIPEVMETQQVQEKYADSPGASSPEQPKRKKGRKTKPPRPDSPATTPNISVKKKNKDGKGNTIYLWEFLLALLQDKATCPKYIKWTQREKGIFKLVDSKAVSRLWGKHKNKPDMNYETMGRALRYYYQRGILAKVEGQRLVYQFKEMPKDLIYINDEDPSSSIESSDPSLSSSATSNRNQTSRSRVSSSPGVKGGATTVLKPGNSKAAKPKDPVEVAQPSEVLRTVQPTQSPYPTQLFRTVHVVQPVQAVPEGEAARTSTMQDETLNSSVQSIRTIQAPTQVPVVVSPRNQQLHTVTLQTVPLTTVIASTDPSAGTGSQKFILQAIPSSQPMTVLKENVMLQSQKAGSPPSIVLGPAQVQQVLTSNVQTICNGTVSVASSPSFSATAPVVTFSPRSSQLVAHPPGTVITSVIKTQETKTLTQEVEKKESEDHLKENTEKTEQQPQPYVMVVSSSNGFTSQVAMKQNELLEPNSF
# Chain of CRX (O43186 whole entry): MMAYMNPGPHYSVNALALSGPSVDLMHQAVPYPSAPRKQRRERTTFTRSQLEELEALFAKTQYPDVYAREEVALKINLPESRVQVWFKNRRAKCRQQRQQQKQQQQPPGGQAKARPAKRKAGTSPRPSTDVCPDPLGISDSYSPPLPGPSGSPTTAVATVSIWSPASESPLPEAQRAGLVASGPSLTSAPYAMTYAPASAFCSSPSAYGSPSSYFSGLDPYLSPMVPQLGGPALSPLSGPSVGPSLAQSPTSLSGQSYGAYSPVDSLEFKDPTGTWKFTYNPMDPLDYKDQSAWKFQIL
sequence,measurement,setting,value
ACAGAA,binding signal,HSF1,"1.27 fold enrichment (6-mer frequency, TF over GST control)"
TCGCAT,binding signal,ELK1,"1.06 fold enrichment (6-mer frequency, TF over GST control)"
same,binding signal,GABPA,"1.02 fold enrichment (6-mer frequency, TF over GST control)"
same,binding signal,ELF1,"1.04 fold enrichment (6-mer frequency, TF over GST control)"
same,binding signal,SPIB,"1.06 fold enrichment (6-mer frequency, TF over GST control)"
same,binding signal,ELK3,"1.01 fold enrichment (6-mer frequency, TF over GST control)"
same,binding signal,FEV,"1.08 fold enrichment (6-mer frequency, TF over GST control)"
same,binding signal,HSF1,"1.04 fold enrichment (6-mer frequency, TF over GST control)"
same,binding signal,SPIC,"1.02 fold enrichment (6-mer frequency, TF over GST control)"
same,binding signal,ELK4,"1.08 fold enrichment (6-mer frequency, TF over GST control)"
same,binding signal,CRX,"1.15 fold enrichment (6-mer frequency, TF over GST control)"
same,binding signal,ERF,"1.07 fold enrichment (6-mer frequency, TF over GST control)"
same,binding signal,ETV3L,"1.03 fold enrichment (6-mer frequency, TF over GST control)"
same,binding signal,ETS2,"1.04 fold enrichment (6-mer frequency, TF over GST control)"
same,binding signal,SPDEF,"1.03 fold enrichment (6-mer frequency, TF over GST control)"
same,binding signal,ETV7,"1.01 fold enrichment (6-mer frequency, TF over GST control)"
same,binding signal,ETV3,"1.03 fold enrichment (6-mer frequency, TF over GST control)"
